The supplement of paper PMC4466140

What was measured:
Experiment in all cases: SPOT peptide array binding signal intensity (averaged, normalized) (arbitrary units (background-subtracted, floor 0; scale differs between SH3 domains)); higher = stronger binding of the SH3 domain to the peptide
AgAbp1 = molecular target: AgAbp1
Procedure, shortened: (§1)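 To measure binding, SH3 domains from four yeast species were fused to GST, expressed in E. coli BL21(DE3) and purified on glutathione Sepharose. Each domain was incubated at 10 μg/ml overnight at 4°C on cellulose membranes with synthetic 15-mer peptides whose cysteines were replaced by serines. Anti-GST antibody, an HRP anti-mouse secondary and luminol were used for detection, and images were quantified with Genespotter. Reported binding signal is normalized, background-subtracted spot intensity averaged over replicates, in arbitrary units that differ between domains.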

AgBbc1 = molecular target: AgBbc1
Procedure, shortened: as §1

AgBem1-D1 = molecular target: AgBem1-D1
Procedure, shortened: as §1

AgBzz1-D1 = molecular target: AgBzz1-D1
Procedure, shortened: as §1

AgBzz1-D2 = molecular target: AgBzz1-D2
Procedure, shortened: as §1

AgCyk3 = molecular target: AgCyk3
Procedure, shortened: as §1

AgFus1 = molecular target: AgFus1
Procedure, shortened: as §1

AgHof1 = molecular target: AgHof1
Procedure, shortened: as §1

AgHse1 = molecular target: AgHse1
Procedure, shortened: as §1

AgLsb1 = molecular target: AgLsb1
Procedure, shortened: as §1

AgLsb4 = molecular target: AgLsb4
Procedure, shortened: as §1

AgMyo5 = molecular target: AgMyo5
Procedure, shortened: as §1

AgNbp2 = molecular target: AgNbp2
Procedure, shortened: as §1

AgRvs167 = molecular target: AgRvs167
Procedure, shortened: as §1

AgSho1 = molecular target: AgSho1
Procedure, shortened: as §1

AgSla1-D1-D2 = molecular target: AgSla1-D1-D2
Procedure, shortened: as §1

AgSla1-D3 = molecular target: AgSla1-D3
Procedure, shortened: as §1

CaAbp1-D1 = molecular target: CaAbp1-D1
Procedure, shortened: as §1

CaAbp1-D2 = molecular target: CaAbp1-D2
Procedure, shortened: as §1

CaBbc1 = molecular target: CaBbc1
Procedure, shortened: as §1

CaBem1-D1 = molecular target: CaBem1-D1
Procedure, shortened: as §1

CaBzz1-D1 = molecular target: CaBzz1-D1
Procedure, shortened: as §1

CaBzz1-D2 = molecular target: CaBzz1-D2
Procedure, shortened: as §1

CaCyk3 = molecular target: CaCyk3
Procedure, shortened: as §1

CaFus1 = molecular target: CaFus1
Procedure, shortened: as §1

CaHof1 = molecular target: CaHof1
Procedure, shortened: as §1

CaHse1 = molecular target: CaHse1
Procedure, shortened: as §1

CaLsb1 = molecular target: CaLsb1
Procedure, shortened: as §1

CaLsb4 = molecular target: CaLsb4
Procedure, shortened: as §1

CaMyo5 = molecular target: CaMyo5
Procedure, shortened: as §1

CaNbp2 = molecular target: CaNbp2
Procedure, shortened: as §1

CaRvs167 = molecular target: CaRvs167
Procedure, shortened: as §1

CaRvs167-3 = molecular target: CaRvs167-3
Procedure, shortened: as §1

CaSho1 = molecular target: CaSho1
Procedure, shortened: as §1

CaSla1-D1-D2 = molecular target: CaSla1-D1-D2
Procedure, shortened: as §1

CaSla1-D3 = molecular target: CaSla1-D3
Procedure, shortened: as §1

ScAbp1 = molecular target: ScAbp1
Procedure, shortened: as §1

ScBbc1 = molecular target: ScBbc1
Procedure, shortened: as §1

ScBem1-D1 = molecular target: ScBem1-D1
Procedure, shortened: as §1

ScBzz1-D1 = molecular target: ScBzz1-D1
Procedure, shortened: as §1

ScBzz1-D2 = molecular target: ScBzz1-D2
Procedure, shortened: as §1

ScCyk3 = molecular target: ScCyk3
Procedure, shortened: as §1

ScFus1 = molecular target: ScFus1
Procedure, shortened: as §1

ScHof1 = molecular target: ScHof1
Procedure, shortened: as §1

ScHse1 = molecular target: ScHse1
Procedure, shortened: as §1

ScLsb1 = molecular target: ScLsb1
Procedure, shortened: as §1

ScLsb2 = molecular target: ScLsb2
Procedure, shortened: as §1

ScLsb3 = molecular target: ScLsb3
Procedure, shortened: as §1

ScLsb4 = molecular target: ScLsb4
Procedure, shortened: as §1

ScMyo3 = molecular target: ScMyo3
Procedure, shortened: as §1

ScMyo5 = molecular target: ScMyo5
Procedure, shortened: as §1

ScNbp2 = molecular target: ScNbp2
Procedure, shortened: as §1

ScPex13 = molecular target: ScPex13
Procedure, shortened: as §1

ScRvs167 = molecular target: ScRvs167
Procedure, shortened: as §1

ScSho1 = molecular target: ScSho1
Procedure, shortened: as §1

ScSla1-D1-D2 = molecular target: ScSla1-D1-D2
Procedure, shortened: as §1

ScSla1-D3 = molecular target: ScSla1-D3
Procedure, shortened: as §1

SpAbp1-D1 = molecular target: SpAbp1-D1
Procedure, shortened: as §1

SpBbc1 = molecular target: SpBbc1
Procedure, shortened: as §1

SpBzz1-D1 = molecular target: SpBzz1-D1
Procedure, shortened: as §1

SpBzz1-D2 = molecular target: SpBzz1-D2
Procedure, shortened: as §1

SpCyk3 = molecular target: SpCyk3
Procedure, shortened: as §1

SpHof1 = molecular target: SpHof1
Procedure, shortened: as §1

SpHof1-2 = molecular target: SpHof1-2
Procedure, shortened: as §1

SpHof1-3 = molecular target: SpHof1-3
Procedure, shortened: as §1

SpHse1 = molecular target: SpHse1
Procedure, shortened: as §1

SpLsb1 = molecular target: SpLsb1
Procedure, shortened: as §1

SpLsb4 = molecular target: SpLsb4
Procedure, shortened: as §1

SpMyo1 = molecular target: SpMyo1
Procedure, shortened: as §1

SpNbp2 = molecular target: SpNbp2
Procedure, shortened: as §1

SpPex13 = molecular target: SpPex13
Procedure, shortened: as §1

SpRvs167 = molecular target: SpRvs167
Procedure, shortened: as §1

SpSla1-D1-D2 = molecular target: SpSla1-D1-D2
Procedure, shortened: as §1

SpSla1-D3 = molecular target: SpSla1-D3
Procedure, shortened: as §1

Measured: SPOT peptide array binding signal intensity

KTITLEVESSDTIDN
2: AgSla1-D1-D2
8: ScBzz1-D1
2.5: CaRvs167-3
1: ScAbp1 | ScHof1 | SpBbc1
15: ScFus1
1.5: AgRvs167
3: AgLsb4
0.5: AgAbp1 | CaLsb1
10.2: ScSla1-D3
≤ 0: all other assays above

TTAPALPSLPPPPLL
1690: AgHof1
7.5: SpBbc1
0.5: AgAbp1 | CaLsb1
1950: CaMyo5
0.667: AgRvs167
2250: ScHof1
22: AgBzz1-D1
0.25: CaSla1-D3
2800: ScMyo3
3050: AgMyo5
5.75: CaHse1
21: CaAbp1-D2
214: ScPex13
42: ScSho1
873: CaHof1
190: ScBzz1-D1
124: SpBzz1-D1
2: ScBem1-D1
3: AgSla1-D3 | CaBbc1
25: AgBzz1-D2
2300: ScMyo5
3.5: CaBzz1-D1
1: CaRvs167 | CaRvs167-3 | ScAbp1 | ScBbc1
5: CaAbp1-D1
1.5: ScSla1-D3
not listed: SpBzz1-D2 | SpCyk3 | SpHof1 | SpHof1-2 | SpHof1-3 | SpHse1 | SpLsb1 | SpLsb4 | SpMyo1 | SpNbp2 | SpPex13 | SpRvs167 | SpSla1-D1-D2 | SpSla1-D3
≤ 0: all other assays above

PELAPKREAPKPPAN
1220: SpMyo1
564: AgNbp2
1560: ScNbp2
1.5: CaMyo5 | SpHof1-2
91: ScBzz1-D1
7.5: AgBem1-D1 | SpHse1
12: AgBzz1-D2
17: ScBbc1
1020: CaNbp2
4.5: ScSla1-D3
14: CaFus1
652: CaBzz1-D1
2.83: AgRvs167
265: CaBzz1-D2
34.5: AgBzz1-D1
3: AgSla1-D3
2.5: AgHof1
3.5: CaAbp1-D2
0.5: AgAbp1 | AgFus1 | CaHse1 | ScLsb2 | SpBzz1-D2 | SpHof1
10: ScBzz1-D2
0.667: CaRvs167
1: CaBem1-D1 | CaSla1-D3 | ScAbp1 | SpCyk3 | SpHof1-3
9: SpBzz1-D1
1310: ScMyo3
5: ScPex13 | SpAbp1-D1
73.2: CaBbc1
560: AgMyo5
906: ScMyo5
≤ 0: all other assays above
